{
  "source": "PubChem BioAssay (NCI)",
  "note": "Values joined by “and” are separate entries in the source; they are usually repeats but may differ in a detail not shown here. Equal entries are not always repeated. This is part of a sample that, as a whole, favours compounds with a hit. Of some 83,000 tested, about 20% had one in any assay.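 Results are percent growth after 48 hours of single-concentration exposure. 100 means growth as in untreated cells, lower positive values show inhibition; negative values down to -100 show cell death.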 Active and inactive are the calls of the source. The calls were made as follows: active = growth percent below 10; inactive = the rest.",
  "data": [
    {"tested_on": "OVCAR-3 ovarian", "experiment": "NCI-60 one-dose screen, 48 h (100 = growth as untreated, 0 = no growth, -100 = all killed)", "settings": "10 µM unless noted", "values": [
      {"molecule": "CS(=O)(=O)c1nsc(N)n1", "growth": "107% (inactive)"},
      {"molecule": "CCCC(=O)OCC(COC(=O)CCC)OC(=O)CCC", "growth": "105% (inactive)"},
      {"molecule": "Cc1ccc(C(=O)c2ccc(C)cc2)cc1", "growth": "99.1% (inactive) and 105% (inactive)"},
      {"molecule": "Cc1cc2nc3ccc(=[N+](C)C)cc-3sc2cc1N", "growth": "-15.2% (active) and -44% (active)"},
      {"molecule": "O=C1c2ccccc2C(c2ccccc2)C1c1ccccc1", "note": "(configuration not stated)", "growth": "105% (inactive)"},
      {"molecule": "COC(=O)CCOc1ccccc1", "growth": "97% (inactive)"},
      {"molecule": "CC(C)(C(=O)c1cccnc1)c1cccnc1", "growth": "112% (inactive) and 118% (inactive)"},
      {"molecule": "N#CC1c2ccccc2C=CN1C(=O)c1ccccc1", "note": "(configuration not stated)", "growth": "93.6% (inactive) and 95.9% (inactive)"},
      {"molecule": "OCCS", "growth": "105% (inactive)"},
      {"molecule": "Cc1ccc2cccc([N+](=O)[O-])c2n1", "growth": "111% (inactive) and 110% (inactive)"},
      {"molecule": "CCN(C)c1ccccc1", "growth": "108% (inactive)"},
      {"molecule": "CCCC(=O)Oc1ccc(CC)cc1", "growth": "115% (inactive)"},
      {"molecule": "O=[N+]([O-])c1ccc(NC2CCCCC2)nc1", "growth": "112% (inactive) and 114% (inactive)"},
      {"molecule": "O=C1C(=O)c2ccccc2C(O)=C1CC=C(Cl)Cl", "growth": "65.8% (inactive) and 67.1% (inactive)"},
      {"molecule": "CC1=CC(=O)c2cccc(NC3=NCCO3)c21", "growth": "106% (inactive)"},
      {"molecule": "COc1ccc2nccc(Cl)c2c1", "growth": "102% (inactive)"},
      {"molecule": "CCc1ccc(OC(=O)CCl)cc1", "growth": "104% (inactive)"},
      {"molecule": "CC(=O)Oc1cc(C(C)C)c(OCCN(C)C)cc1C", "growth": "125% (inactive) and 119% (inactive)"},
      {"molecule": "O=C(O)c1cccc(Br)c1", "growth": "100% (inactive) and 105% (inactive)"},
      {"molecule": "CC1(C)CC(=O)NC1=O", "growth": "103% (inactive)"},
      {"molecule": "OCCSc1ccc(Cl)cc1", "growth": "124% (inactive) and 110% (inactive)"},
      {"molecule": "COc1ccc(S(=O)(=O)c2ccc(F)cc2)cc1", "growth": "107% (inactive)"},
      {"molecule": "COc1ccccc1OCC(O)CO", "note": "(configuration not stated)", "growth": "107% (inactive) and 125% (inactive)"},
      {"molecule": "Cc1ccc(NC(=S)N/C=C(\\c2ccccc2)S(=O)Cc2ccccc2)c(C)c1", "note": "(configuration not stated)", "growth": "106% (inactive)"},
      {"molecule": "O=[N+]([O-])c1ccc(NC(c2ccccc2)c2ccc3cccnc3c2O)cc1", "note": "(configuration not stated)", "growth": "30.7% (inactive)"},
      {"molecule": "CN1C2C=CC(=O)C1C1C(=O)N(c3ccccc3)C(=O)C12", "note": "(configuration not stated)", "growth": "47.1% (inactive)"},
      {"molecule": "Cc1cc(-c2ccc(N=Nc3c(C)nn(-c4ccc(S(=O)(=O)O)cc4)c3O)c(C)c2)ccc1N=Nc1ccc(O)c(C(=O)O)c1", "growth": "106% (inactive)"},
      {"molecule": "CCOCCC(=O)O", "growth": "115% (inactive)"},
      {"molecule": "O=c1[nH]nnc2cc(Cl)ccc12", "growth": "100% (inactive) and 123% (inactive)"},
      {"molecule": "NC(=O)Cc1nc(O)cc(=O)[nH]1", "growth": "109% (inactive)"},
      {"molecule": "CC1OS(=O)OC1C", "note": "(configuration not stated)", "growth": "103% (inactive) and 106% (inactive)"},
      {"molecule": "NNC(=O)Nc1ccccc1", "growth": "105% (inactive)"},
      {"molecule": "COC(=O)c1ccccc1Cl", "growth": "105% (inactive)"},
      {"molecule": "CCCCC/C(C)=N\\NC(N)=S", "growth": "43.4% (inactive)"},
      {"molecule": "COCCNC(C)=O", "growth": "113% (inactive)"},
      {"molecule": "Nc1nc(-c2ccccn2)cc(-c2cc(-c3ccccn3)nc(N)n2)n1", "growth": "110% (inactive)"}
    ]},
    {"tested_on": "HS 578T breast", "experiment": "NCI-60 one-dose screen, 48 h (100 = growth as untreated, 0 = no growth, -100 = all killed)", "settings": "10 µM unless noted", "values": [
      {"molecule": "CS(=O)(=O)c1nsc(N)n1", "growth": "103% (inactive)"},
      {"molecule": "CCCC(=O)OCC(COC(=O)CCC)OC(=O)CCC", "growth": "98.6% (inactive)"},
      {"molecule": "Cc1ccc(C(=O)c2ccc(C)cc2)cc1", "growth": "101% (inactive)"},
      {"molecule": "Cc1cc2nc3ccc(=[N+](C)C)cc-3sc2cc1N", "growth": "41.1% (inactive) and -0.376% (active)"},
      {"molecule": "O=C1c2ccccc2C(c2ccccc2)C1c1ccccc1", "note": "(configuration not stated)", "growth": "106% (inactive)"},
      {"molecule": "COC(=O)CCOc1ccccc1", "growth": "195% (inactive)"},
      {"molecule": "CC(C)(C(=O)c1cccnc1)c1cccnc1", "growth": "94.8% (inactive) and 110% (inactive)"},
      {"molecule": "N#CC1c2ccccc2C=CN1C(=O)c1ccccc1", "note": "(configuration not stated)", "growth": "94.2% (inactive) and 150% (inactive)"},
      {"molecule": "OCCS", "growth": "106% (inactive)"},
      {"molecule": "Cc1ccc2cccc([N+](=O)[O-])c2n1", "growth": "111% (inactive) and 109% (inactive)"},
      {"molecule": "CCN(C)c1ccccc1", "growth": "96.2% (inactive)"},
      {"molecule": "CCCC(=O)Oc1ccc(CC)cc1", "growth": "113% (inactive)"},
      {"molecule": "O=[N+]([O-])c1ccc(NC2CCCCC2)nc1", "growth": "100% (inactive) and 101% (inactive)"},
      {"molecule": "O=C1C(=O)c2ccccc2C(O)=C1CC=C(Cl)Cl", "growth": "82.3% (inactive) and 87.2% (inactive)"},
      {"molecule": "CC1=CC(=O)c2cccc(NC3=NCCO3)c21", "growth": "103% (inactive)"},
      {"molecule": "COc1ccc2nccc(Cl)c2c1", "growth": "103% (inactive)"},
      {"molecule": "CCc1ccc(OC(=O)CCl)cc1", "growth": "110% (inactive)"},
      {"molecule": "CC(=O)Oc1cc(C(C)C)c(OCCN(C)C)cc1C", "growth": "99.2% (inactive) and 97.7% (inactive)"},
      {"molecule": "O=C(O)c1cccc(Br)c1", "growth": "124% (inactive) and 101% (inactive)"},
      {"molecule": "CC1(C)CC(=O)NC1=O", "growth": "112% (inactive)"},
      {"molecule": "OCCSc1ccc(Cl)cc1", "growth": "101% (inactive)"},
      {"molecule": "COc1ccc(S(=O)(=O)c2ccc(F)cc2)cc1", "growth": "93.9% (inactive)"},
      {"molecule": "COc1ccccc1OCC(O)CO", "note": "(configuration not stated)", "growth": "61.7% (inactive) and 107% (inactive)"},
      {"molecule": "Cc1ccc(NC(=S)N/C=C(\\c2ccccc2)S(=O)Cc2ccccc2)c(C)c1", "note": "(configuration not stated)", "growth": "94.8% (inactive)"},
      {"molecule": "O=[N+]([O-])c1ccc(NC(c2ccccc2)c2ccc3cccnc3c2O)cc1", "note": "(configuration not stated)", "growth": "35.6% (inactive)"},
      {"molecule": "CN1C2C=CC(=O)C1C1C(=O)N(c3ccccc3)C(=O)C12", "note": "(configuration not stated)", "growth": "77.5% (inactive)"},
      {"molecule": "Cc1cc(-c2ccc(N=Nc3c(C)nn(-c4ccc(S(=O)(=O)O)cc4)c3O)c(C)c2)ccc1N=Nc1ccc(O)c(C(=O)O)c1", "growth": "91.8% (inactive)"},
      {"molecule": "CCOCCC(=O)O", "growth": "98.7% (inactive)"},
      {"molecule": "O=c1[nH]nnc2cc(Cl)ccc12", "growth": "126% (inactive) and 123% (inactive)"},
      {"molecule": "NC(=O)Cc1nc(O)cc(=O)[nH]1", "growth": "91.9% (inactive)"},
      {"molecule": "CC1OS(=O)OC1C", "note": "(configuration not stated)", "growth": "98.3% (inactive)"},
      {"molecule": "NNC(=O)Nc1ccccc1", "growth": "105% (inactive)"},
      {"molecule": "COC(=O)c1ccccc1Cl", "growth": "108% (inactive)"},
      {"molecule": "CCCCC/C(C)=N\\NC(N)=S", "growth": "87.6% (inactive)"},
      {"molecule": "COCCNC(C)=O", "growth": "106% (inactive)"},
      {"molecule": "Nc1nc(-c2ccccn2)cc(-c2cc(-c3ccccn3)nc(N)n2)n1", "growth": "127% (inactive)"}
    ]}
  ]
}
